Assay results from PubChem BioAssay AID1159580 (chemical genetic matrix, 2015).
About 2,000 (36%) of roughly 5,500 compounds were called active. Another 18% or so got no clear call; they are omitted. No stated cut-off is given here; in the data, active means normalized growth mostly below about 0.91 (no sharp cut-off); inconclusive means no clear call, values can overlap the other calls; inactive means mostly above about 0.92. This is one part of the list.

Assay: chemical genetic growth profiling, strain panel (AID 1159580);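 further: tested at 20 µM; growth read once vehicle control cultures reached saturation at 30 °C; 1 = growth at the plate median or of vehicle wells; lower values mean less growth of the strain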
Conditions: growth OD

Measured: normalized growth

CCOC(=O)OC(C)OC(=O)C1N2C(=O)C(NC(=O)[C@H](N)c3ccccc3)C2SC1(C)C (stereo not given in full)
inactive: S. cerevisiae deletion strains, locus YJR075W, strain HOC1, hits give low values 0.966 | S. cerevisiae deletion strains, locus YKL009W, strain mrt4, hits give low values 0.946 | S. cerevisiae deletion strains, locus YKL068W, hits give low values 0.98 | S. cerevisiae deletion strains, locus YKL085W, strain MDH1 (second series), hits give low values 0.989 | S. cerevisiae deletion strains, locus YKL085W, strain MDH1, hits give low values 0.989 | S. cerevisiae deletion strains, locus YKL160W, strain elf1, hits give low values 0.966 | S. cerevisiae deletion strains, locus YKL190W, strain CNB1, hits give low values 0.975 | S. cerevisiae deletion strains, locus YKR001C, strain vps1, hits give low values 0.98 | S. cerevisiae deletion strains, locus YKR026C, strain gcn3, hits give low values 1.01 | S. cerevisiae deletion strains, locus YKR091W, strain srl3, hits give low values 0.977 | S. cerevisiae deletion strains, locus YLL001W, strain dnm1, hits give low values 0.96 | S. cerevisiae deletion strains, locus YLL026W, hits give low values 0.998 | S. cerevisiae deletion strains, locus YLL041C, strain sdh2, hits give low values 0.983 | S. cerevisiae deletion strains, locus YLR027C, strain aat2, hits give low values 0.984 | S. cerevisiae deletion strains, locus YLR039C, strain RIC1, hits give low values 0.991 | S. cerevisiae deletion strains, locus YLR058C, strain SHM2, hits give low values 0.963 | S. cerevisiae deletion strains, locus YLR102C, strain apc9, hits give low values 0.987 | S. cerevisiae deletion strains, locus YLR113W, strain HOG1, hits give low values 0.966 | S. cerevisiae deletion strains, locus YLR221C, strain rsa3, hits give low values 0.999 | S. cerevisiae deletion strains, locus YLR258W, strain gsy2, hits give low values 1 | S. cerevisiae deletion strains, locus YLR262C, strain YPT6 (second series), hits give low values 0.982 | S. cerevisiae deletion strains, locus YLR262C, strain YPT6, hits give low values 0.964 | S. cerevisiae deletion strains, locus YLR268W, strain sec22, hits give low values 0.988 | S. cerevisiae deletion strains, locus YLR320W, strain mms22, hits give low values 0.96 | S. cerevisiae deletion strains, locus YLR330W, strain CHS5, hits give low values 0.992 | S. cerevisiae deletion strains, locus YLR342W, strain FKS1 (second series), hits give low values 1.11 | S. cerevisiae deletion strains, locus YLR342W, strain FKS1, hits give low values 0.976 | S. cerevisiae deletion strains, locus YLR357W, strain rsc2, hits give low values 0.961 | S. cerevisiae deletion strains, locus YLR370C, strain arc18, hits give low values 0.982 | S. cerevisiae deletion strains, locus YLR371W, strain rom2, hits give low values 0.999 | S. cerevisiae deletion strains, locus YLR384C, strain iki3, hits give low values 0.974 | S. cerevisiae deletion strains, locus YLR418C, strain cdc73, hits give low values 0.978 | S. cerevisiae deletion strains, locus YML016C, strain PPZ1, hits give low values 0.986 | S. cerevisiae deletion strains, locus YML032C, strain rad52, hits give low values 0.962 | S. cerevisiae deletion strains, locus YML120C, strain ndi1, hits give low values 0.974 | S. cerevisiae deletion strains, locus YML124C, strain tub3, hits give low values 0.987 | S. cerevisiae deletion strains, locus YMR058W, strain fet3, hits give low values 0.977 | S. cerevisiae deletion strains, locus YMR078C, strain ctf18, hits give low values 0.994 | S. cerevisiae deletion strains, locus YMR125W, strain sto1, hits give low values 0.99 | S. cerevisiae deletion strains, locus YMR129W, hits give low values 0.992 | S. cerevisiae deletion strains, locus YMR205C, strain PFK2, hits give low values 0.966 | S. cerevisiae deletion strains, locus YMR223W, strain ubp8, hits give low values 0.986 | S. cerevisiae deletion strains, locus YMR231W, strain pep5, hits give low values 0.998 | S. cerevisiae deletion strains, locus YMR263W, strain SAP30, hits give low values 0.967 | S. cerevisiae deletion strains, locus YMR307W, strain GAS1, hits give low values 1.04 | S. cerevisiae deletion strains, locus YNL067W, strain RPL9B, hits give low values 0.945 | S. cerevisiae deletion strains, locus YNL071W, strain lat1, hits give low values 0.998 | S. cerevisiae deletion strains, locus YNL153C, strain GIM3, hits give low values 0.932 | S. cerevisiae deletion strains, locus YNL183C, strain NPR1, hits give low values 0.947 | S. cerevisiae deletion strains, locus YNL209W, strain ssb2, hits give low values 0.989 | S. cerevisiae deletion strains, locus YNL233W, strain BNI4, hits give low values 0.97 | S. cerevisiae deletion strains, locus YNL248C, strain rpa49, hits give low values 0.985 | S. cerevisiae deletion strains, locus YNL250W, strain rad50, hits give low values 0.968 | S. cerevisiae deletion strains, locus YNL271C, strain bni1, hits give low values 0.986 | S. cerevisiae deletion strains, locus YNL298W, strain CLA4, hits give low values 0.982 | S. cerevisiae deletion strains, locus YNL307C, strain MCK1, hits give low values 0.995 | S. cerevisiae deletion strains, locus YNL322C, strain KRE1 (second series), hits give low values 0.968 | S. cerevisiae deletion strains, locus YNL322C, strain KRE1, hits give low values 0.985 | S. cerevisiae deletion strains, locus YNR049C, strain mso1, hits give low values 0.976 | S. cerevisiae deletion strains, locus YNR052C, strain pop2, hits give low values 0.987 | S. cerevisiae deletion strains, locus YOL006C, strain TOP1, hits give low values 0.825 | S. cerevisiae deletion strains, locus YOL012C, strain htz1 0.766 | S. cerevisiae deletion strains, locus YOL147C, strain pex11, hits give low values 0.993 | S. cerevisiae deletion strains, locus YOR001W, strain rrp6, hits give low values 1.01 | S. cerevisiae deletion strains, locus YOR061W, strain CKA2, hits give low values 0.949 | S. cerevisiae deletion strains, locus YOR069W, strain VPS5, hits give low values 0.992 | S. cerevisiae deletion strains, locus YOR070C, strain gyp1, hits give low values 0.993 | S. cerevisiae deletion strains, locus YOR080W, strain dia2, hits give low values 0.975 | S. cerevisiae deletion strains, locus YOR083W, strain WHI5, hits give low values 0.967 | S. cerevisiae deletion strains, locus YOR106W, strain vam3, hits give low values 0.952 | S. cerevisiae deletion strains, locus YOR136W, strain idh2, hits give low values 0.974 | S. cerevisiae deletion strains, locus YOR144C, strain elg1, hits give low values 0.987 | S. cerevisiae deletion strains, locus YOR184W, strain ser1, hits give low values 0.985 | S. cerevisiae deletion strains, locus YOR231W, strain MKK1, hits give low values 0.978 | S. cerevisiae deletion strains, locus YOR265W, strain rbl2, hits give low values 0.993 | S. cerevisiae deletion strains, locus YOR270C, strain vph1, hits give low values 0.92 | S. cerevisiae deletion strains, locus YOR290C, strain snf2, hits give low values 0.985 | S. cerevisiae deletion strains, locus YOR316C, strain cot1, hits give low values 0.976 | S. cerevisiae deletion strains, locus YPL051W, strain arl3, hits give low values 0.99 | S. cerevisiae deletion strains, locus YPL055C, strain LGE1, hits give low values 0.881 | S. cerevisiae deletion strains, locus YPL078C, strain atp4, hits give low values 0.971 | S. cerevisiae deletion strains, locus YPL106C, strain sse1, hits give low values 0.955 | S. cerevisiae deletion strains, locus YPL240C, strain hsp82, hits give low values 1 | S. cerevisiae deletion strains, locus YPL256C, strain CLN2, hits give low values 0.978 | S. cerevisiae deletion strains, locus YPR119W, strain clb2, hits give low values 0.983 | S. cerevisiae deletion strains, locus YPR141C, strain kar3, hits give low values 0.978 | S. cerevisiae deletion strains, locus YPR163C, strain tif3, hits give low values 0.984 | S. cerevisiae deletion strains, locus YPR167C, strain met16, hits give low values 0.996 | S. cerevisiae deletion strains, strain wtn01, hits give low values 0.992 | S. cerevisiae strains, strain wild type, hits give low values 0.98
